TEAD-YAP inh: TEAD-YAP interaction inhibition, primary screen, TEAD-YAP interaction inhibitor project, luminescence, HEK-TIYL cells; TEAD-Gal4/YAP UAS-luciferase luminescence; inhibition, % at 9.12 µM; 1.4% of 640,000 active; AID 1259422, 2018; in the data active = inhibition above about 32%
FBW7 act: FBW7 E3 ligase activators, primary screen, biochemical, AlphaScreen, human | F-box/WD repeat-containing protein 7 (Homo sapiens), Q969H0 | 0.13% of 650,000 active | normalized activity (activation), % at 26.1 µM | AlphaScreen FBW7–phospho-cyclin E peptide binding, activator screen; in the data active = normalized activity above about 1.9%;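 also: purified mutant Fbw7 with reduced substrate affinity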
GPR151 activ: activators of human GPR151, primary screen, cell-based, PathHunter beta-arrestin, luminescence | G-protein coupled receptor 151 (Homo sapiens), Q8TDV0 | PathHunter beta-arrestin GPR151 cells | activation, % at 11.2 µM | 1% of 650,000 active; in the data active = activation above about 4.9%
Target sequence (Q8TDV0 whole entry, looked up): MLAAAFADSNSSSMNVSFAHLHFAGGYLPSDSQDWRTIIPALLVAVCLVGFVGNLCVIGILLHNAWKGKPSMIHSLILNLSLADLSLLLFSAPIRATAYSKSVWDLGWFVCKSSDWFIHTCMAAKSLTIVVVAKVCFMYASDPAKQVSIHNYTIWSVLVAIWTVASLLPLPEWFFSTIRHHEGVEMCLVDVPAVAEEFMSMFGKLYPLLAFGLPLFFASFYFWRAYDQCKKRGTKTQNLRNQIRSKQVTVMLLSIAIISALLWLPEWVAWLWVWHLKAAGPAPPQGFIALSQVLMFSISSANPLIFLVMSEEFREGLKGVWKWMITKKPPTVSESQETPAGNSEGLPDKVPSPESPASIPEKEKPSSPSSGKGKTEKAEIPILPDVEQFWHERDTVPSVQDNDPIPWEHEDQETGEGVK
MITF inh: MITF inhibitors, primary screen, biochemical, AlphaScreen, human | Microphthalmia-associated transcription factor (Homo sapiens), O75030 | AlphaScreen MITF homodimerization, bead proximity signal | inhibition, % at 2.6 µM | 0.91% of 650,000 active | AID 1259374, 2018; in the data active = inhibition above about 50%
Numbers stand for hits; ! = repeats disagree. An excerpt weighted towards active compounds, which were near 3.5% of everything screened.

Screening O=C1Nc2ccc(Br)cc2C12SCCS2 returned TEAD-YAP inh inactive, FBW7 act inactive, GPR151 activ inactive and MITF inh inactive.
Screening O=C(NCc1nc(NCCCc2ccccc2)c2ccccc2n1)c1ccoc1 returned TEAD-YAP inh inactive, FBW7 act inactive, GPR151 activ inactive and MITF inh inactive.
For Cc1nn(-c2ccccc2)c2sc(C(=O)OCC(=O)Nc3sccc3C#N)cc12 the results were TEAD-YAP inh inactive, FBW7 act inactive, GPR151 activ inactive and MITF inh inactive.
CCOc1ccc(/C=N/NC(=O)c2ccoc2C)cc1 was read as TEAD-YAP inh 38, FBW7 act inactive, GPR151 activ inactive and MITF inh inactive.
O=C(Nc1cccc(OC(=O)c2cc(S(=O)(=O)N3CCCCC3)ccc2Cl)c1)c1ccco1 was read as TEAD-YAP inh inactive, FBW7 act inactive, GPR151 activ inactive and MITF inh inactive.
Screening CCOCCCNCC(=O)Nc1ccc(N2CCCC2)cc1 returned TEAD-YAP inh inactive, FBW7 act inactive, GPR151 activ inactive and MITF inh inactive.
`O=S(=O)(/C=C/c1ccccc1)Nc1nccnc1-c1ccc(CO)cc1` gave TEAD-YAP inh inactive, FBW7 act inactive, GPR151 activ inactive and MITF inh inactive.
For CCCc1cc(C(=O)OC)c(NC(=O)/C=C/C(=O)O)s1 the results were TEAD-YAP inh 37, FBW7 act inactive, GPR151 activ inactive and MITF inh inactive.
`CCOc1ccc(CSc2n[nH]c(CC)n2)cc1` gave TEAD-YAP inh inactive, FBW7 act inactive, GPR151 activ inactive and MITF inh inactive.
Screening NNC(=O)CNc1c(-c2ccsc2)nc2ccccn12 returned TEAD-YAP inh 52, FBW7 act inactive, GPR151 activ inactive and MITF inh inactive.
`CCn1ncc(C2=NOC(C(=O)NCc3ccco3)C2)c1C` (centres undefined) gave TEAD-YAP inh 45, FBW7 act inactive, GPR151 activ inactive and MITF inh inactive.
For O=C(CSc1nnc(Nc2ccccc2)s1)NNC(=O)c1cccs1 the results were TEAD-YAP inh inactive, FBW7 act inactive, GPR151 activ inactive and MITF inh inactive.
For Cc1ccc(C(C)C)c(OCC(O)CN2CCOCC2)c1 (centres undefined) the results were TEAD-YAP inh inactive, FBW7 act inactive, GPR151 activ inactive and MITF inh inactive.
`O=C(Nc1ccc(OC(F)(F)F)cc1)c1cc2n(n1)C(C(F)(F)F)CC(c1cccs1)N2` (centres undefined) gave TEAD-YAP inh inactive, FBW7 act inactive, GPR151 activ inactive and MITF inh inactive.
For Cc1ccc(C(=O)Nc2nc3ccc(S(C)(=O)=O)cc3s2)cc1 the results were TEAD-YAP inh inactive, FBW7 act inactive, GPR151 activ inactive and MITF inh inactive.
C=CCn1c2cc(C)sc2c2cnn(CC(=O)N3CCCCC3C)c(=O)c21 (centres undefined) was read as TEAD-YAP inh inactive, FBW7 act inactive, GPR151 activ inactive and MITF inh inactive.
Screening COc1ccc(-c2nnc3n2N=C(c2ccc4c(c2)OCCO4)CS3)cc1 returned TEAD-YAP inh 46, FBW7 act inactive, GPR151 activ inactive and MITF inh inactive.
Screening COc1ccc(C2=NN(C(=O)c3ccco3)C(O)(C(F)(F)F)C2)cc1 (centres undefined) returned TEAD-YAP inh 41, FBW7 act inactive, GPR151 activ inactive and MITF inh inactive.
For COc1ccc(/C=C2\C(=O)N(C)C(=S)N(c3ccccc3)C2=O)c(OC)c1 the results were TEAD-YAP inh inactive, FBW7 act inactive, GPR151 activ inactive and MITF inh inactive.
Screening COc1ccc(-c2nc(Nc3ccc(N4CCOCC4)cc3)c3[nH]cnc3n2)cc1 returned TEAD-YAP inh 64, FBW7 act inactive, GPR151 activ inactive and MITF inh inactive.
For CC(C)(C)c1ccc(C2/C(=C(/O)c3ccc(F)cc3)C(=O)C(=O)N2Cc2cccnc2)cc1 (centres undefined) the results were TEAD-YAP inh inactive, FBW7 act inactive, GPR151 activ inactive and MITF inh inactive.
CCOC(=O)N1CCN(Cc2nc3c(c(=O)n(C)c(=O)n3C)n2CCCO)CC1 was read as TEAD-YAP inh inactive, FBW7 act inactive, GPR151 activ inactive and MITF inh inactive.
`COC(=O)c1ccc(NC(=O)CSc2nnc3[nH]c(=O)c(C)c(C)n23)cc1` gave TEAD-YAP inh inactive, FBW7 act inactive, GPR151 activ inactive and MITF inh inactive.
`COc1cc(Nc2nccn3c(-c4ccc5ccccc5c4)cnc23)cc(OC)c1OC` gave TEAD-YAP inh 54, FBW7 act inactive, GPR151 activ inactive and MITF inh inactive.
For CCCC(CCn1c(C)[n+](CC)c2ccc(C#N)cc21)S(=O)(=O)O (centres undefined) the results were TEAD-YAP inh inactive, FBW7 act 1.9, GPR151 activ inactive and MITF inh inactive.
Cc1ccc(/C(C#N)=C\c2ccc3c(c2)OCCO3)cc1 was read as TEAD-YAP inh 56.3, FBW7 act inactive, GPR151 activ inactive and MITF inh inactive.
Screening COc1cc(NS(=O)(=O)c2ccccc2)c(OC)cc1Cl returned TEAD-YAP inh inactive, FBW7 act inactive, GPR151 activ inactive and MITF inh inactive.
`COc1ccc(C2=CC(c3ccc(OC)cc3OC)n3ncnc3N2)cc1` (centres undefined) gave TEAD-YAP inh 56, FBW7 act inactive, GPR151 activ inactive and MITF inh inactive.
COc1ccc(OC)c(NC2=CC(=O)CC(c3ccccc3)C2)c1 (centres undefined) was read as TEAD-YAP inh 55, FBW7 act inactive, GPR151 activ inactive and MITF inh inactive.
For CN(C)c1ccc(/C=C2\N=C(c3ccccc3F)N(c3ccc(O)cc3)C2=O)cc1 the results were TEAD-YAP inh 60, FBW7 act inactive, GPR151 activ inactive and MITF inh inactive.
Oc1ccc(Br)cc1CN1CCC(N2CCCCC2)CC1 was read as TEAD-YAP inh inactive, FBW7 act inactive, GPR151 activ inactive and MITF inh inactive.
Screening O=C(CCc1ccc(S(=O)(=O)N2CCOCC2)cc1)N/N=C/c1ccc(O)c(O)c1O returned TEAD-YAP inh inactive, FBW7 act inactive, GPR151 activ inactive and MITF inh 54.
`Cc1ccc(-n2nc3c(c2NC(=O)c2ccc(Br)o2)CS(=O)(=O)C3)c(C)c1` gave TEAD-YAP inh inactive, FBW7 act inactive, GPR151 activ inactive and MITF inh inactive.
For COc1ccccc1N1CCN(C2CCCN(Cc3ccncc3)C2)CC1 (centres undefined) the results were TEAD-YAP inh inactive, FBW7 act inactive, GPR151 activ inactive and MITF inh inactive.
For COc1ccc(-c2cc3nccc(C4CCNCC4)n3n2)cc1 the results were TEAD-YAP inh 33, FBW7 act inactive, GPR151 activ inactive and MITF inh inactive.
`OCc1ccccc1-c1cnc2c(Nc3ccc4[nH]ccc4c3)nccn12` gave TEAD-YAP inh 93, FBW7 act inactive, GPR151 activ inactive and MITF inh inactive.
COc1cccc(-c2nnc(SCC(=O)Nc3cc(Cl)ccc3OC)n2-n2cccc2)c1 was read as TEAD-YAP inh 52, FBW7 act inactive, GPR151 activ inactive and MITF inh inactive.
Cc1cc(C(=O)Nc2ccc(C)c(C)c2)no1 was read as TEAD-YAP inh inactive, FBW7 act inactive, GPR151 activ inactive and MITF inh inactive.

Screening results: PubChem BioAssay, The Scripps Research Institute Molecular Screening Center
